Assay results published in PubChem BioAssay AID485270 (The Scripps Research Institute Molecular Screening Center, 2010).
About 5,800 (1.8%) of roughly 330,000 compounds were called active. This is one part of a sample in which actives are shown more often than they occur. Cut-off read from the data, not from the text of the source: active = inhibition mostly above about 38% (no sharp cut-off); inactive = mostly below about 40%.

Each molecule was assayed against Orexin/Hypocretin receptor type 1 (Homo sapiens) (UniProt O43613) (assay: blocks the human orexin 1 receptor (AID 485270;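 note: 0% = agonist challenge alone and 100% = reference antagonist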)). Settings: OX1R-expressing cells, FRET antagonist read-out; at 6.6 µM; stronger effect = higher value.
Orexin/Hypocretin receptor type 1 (Homo sapiens), sequence (O43613 whole entry, looked up): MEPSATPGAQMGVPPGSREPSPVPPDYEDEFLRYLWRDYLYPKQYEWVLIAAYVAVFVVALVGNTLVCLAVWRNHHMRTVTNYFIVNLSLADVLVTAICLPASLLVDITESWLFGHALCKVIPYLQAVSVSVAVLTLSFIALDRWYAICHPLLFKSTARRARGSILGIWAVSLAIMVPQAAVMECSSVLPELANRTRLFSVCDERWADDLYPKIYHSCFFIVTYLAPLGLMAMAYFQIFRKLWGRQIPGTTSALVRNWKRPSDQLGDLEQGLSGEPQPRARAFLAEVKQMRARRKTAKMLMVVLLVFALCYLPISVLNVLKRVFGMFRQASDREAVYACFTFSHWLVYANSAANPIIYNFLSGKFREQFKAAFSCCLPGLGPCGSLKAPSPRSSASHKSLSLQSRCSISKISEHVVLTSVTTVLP

Structure (SMILES) | inhibition
CCOC(=O)CSc1nnc(-c2ccc([N+](=O)[O-])cc2)o1 | 58.6% (active)
Cc1ccc(NC(=O)COC(=O)C2CC2)cc1S(=O)(=O)N1CCOCC1 | 4.49% (inactive)
O=C(CNC(=O)c1ccccc1F)OCC(=O)c1c[nH]c2ccccc12 | 3.49% (inactive)
COc1cc2ccccc2cc1C(=O)N1CCOCC1 | 9.14% (inactive)
CCOC(=O)C1=C(C)N(C[C@@H]2CC[C@@H](Cc3ccc(-c4ccccc4)cc3)O2)C(=O)NC1c1ccc([N+](=O)[O-])cc1 (stereo not given in full) | 5.68% (inactive)
Nc1ccc2nc3c(=O)[nH]c(=S)[nH]c3nc2c1 | 93.8% (active)
COc1ccc2c(Cl)c(C(=O)NCc3ccco3)sc2c1 | 5.49% (inactive)
O=C(COC(=O)c1cccnc1Cl)Nc1ccc(S(=O)(=O)N2CCOCC2)cc1 | 7% (inactive)
COc1ccccc1NC(=O)COC(=O)CNC(=O)C1CCCCC1 | 5.3% (inactive)
CC(C)OC(=O)c1c(NC(=O)c2ccco2)sc2c1CCCC2 | 12.4% (inactive)
CC(C)(C)OC(=O)C[C@@H]1C/C=C\C[C@@H](CC(=O)N[C@@H](CO)Cc2ccccc2)C(=O)N2CCC[C@H]2COC1=O | 16.2% (inactive)
O=C(CC1SC(N2CCOCC2)=NC1=O)Nc1ccccc1F (stereo not given) | -1.73% (inactive)
CCOC(=O)[C@@H]1[C@H]2COc3ccc(Br)cc3[C@H]2N2C(=O)N(c3ccc(C)cc3)C(=O)[C@@]12C | 10.5% (inactive)
Cc1cccc(-c2nnc(SCC(=O)O)n2Cc2ccccc2)c1 | -2.09% (inactive)
C[C@@H](CN1CCC[C@H]1CN1C(N)=NC[C@@H]1Cc1ccccc1)N1C[C@@H](Cc2ccccc2)N(CCCC2CCCC2)C1=N | 11.4% (inactive)
COc1ccc(C(=O)COC(=O)C(O)c2ccccc2)c(OC)c1 (stereo not given) | 3.45% (inactive)
Cc1cc(C)nc(NC(=O)Nc2ccccc2C(F)(F)F)n1 | 19.6% (inactive)
Cc1ccc(C(=O)Cn2cc([N+](=O)[O-])nc2C)cc1 | 16.2% (inactive)
CC1CCCCC1NC(=O)CCS(=O)(=O)c1cccc2nonc12 (stereo not given) | 57.3% (active)
Cc1nc2nc(SCC(=O)c3ccccc3)[nH]c2cc1Br | 9.22% (inactive)
CC(=O)c1ccc(NC(=O)Nc2ccc([N+](=O)[O-])cc2C)cc1 | 26% (inactive)
CCN(CC)c1ccc(C(=O)c2cnc(/N=C/N(C)C)s2)cc1 | 66.5% (active)

Structure (SMILES) | inhibition
COC(=O)[C@]1(Cc2ccccc2)N[C@H](CN(C)S(=O)(=O)c2ccc(OC(F)(F)F)cc2)[C@@H]2C(=O)N(C)C(=O)[C@@H]21 | 5.12% (inactive)
CCCCOc1ccc(N(CC(=O)NC(C)C)C(=O)CCC(=O)Nc2ccccn2)cc1 | 4.64% (inactive)
O=C(COC(=O)C1CCCO1)Nc1nc(-c2ccc(F)cc2)cs1 (stereo not given) | 5.35% (inactive)
Cc1ccc2c(c1)nnc1nnc(SCC(=O)O)n12 | 89.5% (active)
COc1ccc(CN2C(CC(=O)Nc3cccnc3)c3ccc(C(F)(F)F)cc3S2(=O)=O)cc1 (stereo not given) | 12.3% (inactive)
Cc1ccc(S(=O)(=O)Nc2ccc3c(c2)C(=O)N([C@H](C)CO)C[C@@H](C)[C@@H](CN(C)C(=O)Nc2cccc4ccccc24)O3)cc1 | 2.14% (inactive)
O=C(CN1C(=O)c2cccc3cccc(c23)C1=O)N1CCCCC1 | 79.7% (active)
CCCCCCSc1ccc([C@@H]2[C@H]3C(=O)N(CC)C(=O)[C@H]3[C@]3(C(=O)OC)CCCCN23)cc1 | 3.69% (inactive)
CCOC(=O)CCCCCC(=O)Nc1ccc2c(c1)CC(=O)N([C@@H](C)CO)C[C@H](C)[C@@H](CN(C)Cc1ccccc1)O2 | 0.83% (inactive)
CCCNC(=O)C1CC(=O)N(c2ccc(OCC(=O)Nc3cccc(C)c3C)cc2)C1 (stereo not given) | 7.42% (inactive)
CC(=O)c1cccc(NC(=O)C2CCCN(S(=O)(=O)c3cccc4nonc34)C2)c1 (stereo not given) | 24.2% (inactive)
CC1CN(C(=O)c2ccc([N+](=O)[O-])s2)CC(C)O1 (stereo not given) | 49.6% (active)
O=C(N/N=C/c1ccc(Cl)c(Cl)c1)c1ccc2nc[nH]c2c1 | 31.8% (inactive)
CCOC(=O)[C@H]1[C@H]2COc3cc(OC)ccc3[C@@H]2N2C(=O)CN(Cc3ccc(Cl)cc3)C(=O)[C@@]12C | 7.39% (inactive)
COc1cccc(NC(=O)C2c3cc(OC)c(OC)cc3C(=O)N(C)C2c2cccnc2)c1 (stereo not given) | 10.3% (inactive)
Cc1cc(=O)oc(C)c1C(=O)NCc1ccc(F)cc1 | 19.4% (inactive)
O=C(NN=Cc1ccc(N2CCOCC2)cc1)c1cc2ccccc2cc1O | 8.04% (inactive)
CCC1CCCCN1C(=S)NC(=O)c1ccco1 (stereo not given) | 0.14% (inactive)
C/C(N)=C(/C#N)C(=O)COC(=O)c1cc(-c2cccc(Br)c2)nc2ccccc12 | 44.3% (inactive)
CCC(=O)N(C)C(c1ccccc1Cl)c1nnnn1-c1c(C)cccc1C (stereo not given) | 74.2% (active)
C[C@H]1COC(=O)[C@H](CC(=O)OC(C)(C)C)C/C=C\C[C@@H](CC(=O)N[C@H](CO)Cc2ccccc2)C(=O)N1 | 0.64% (inactive)
CC(C)N(C(=O)[C@H]1C[C@H](CC(=O)NC(C)(C)C)C(=O)N2CCc3c([nH]c4ccc(Cl)cc34)[C@]12C)C(C)C | 8.54% (inactive)

Structure (SMILES) | inhibition
c1ccc(-c2nc(NCc3ccco3)c3ccccc3n2)cc1 | 81.6% (active)
C[C@H](CO)N1C[C@H](C)[C@@H](CN(C)Cc2ccc(-c3ccccc3)cc2)Oc2ccc(NC(=O)Cn3cnnn3)cc2C1=O | -2.89% (inactive)
COc1ccc(C(CNC(=O)c2ccc(S(=O)(=O)Nc3ccccc3C)cc2)N2CCOCC2)cc1 (stereo not given) | 8.1% (inactive)
O=S(=O)([N-]c1nc2ccccc2nc1-[n+]1ccc(Cc2ccccc2)cc1)c1ccc(Br)s1 | 20.8% (inactive)
CC(NC(=O)c1cccc2ccccc12)c1ccc2c(c1)CCCC2 (stereo not given) | 79% (active)
O=C(Cn1cnc2c(OCc3ccccc3)ncnc21)NCc1nc2ccccc2[nH]1 | 14.3% (inactive)
COc1cccc(CNS(=O)(=O)c2ccc3c(c2)CC(C)N3C(C)=O)c1 (stereo not given) | 19.3% (inactive)
CCn1c(=S)[nH]c2cc(S(=O)(=O)N3CCOCC3)ccc21 | 8.76% (inactive)
O=C(Nc1ccccc1)O/N=C1\CCCCC1c1ccc([N+](=O)[O-])cc1[N+](=O)[O-] (stereo not given) | 28.9% (inactive)
CCN(C(=O)CSc1cccc[n+]1[O-])c1ccccc1 | 0.91% (inactive)
CCC(=O)N(Cc1cc2cc(OC)ccc2[nH]c1=O)c1ccccc1C | 4.09% (inactive)
O=C(NCCc1ccc(F)cc1)c1ccc2nccnc2c1 | 9.11% (inactive)
Cc1nn(-c2ccccc2)nc1C(=O)OCC(=O)N1CCCCC1C (stereo not given) | 8.79% (inactive)
COc1ccc(S(=O)(=O)N2CCN(CC(=O)N3CCOCC3)CC2)cc1OC | 7.86% (inactive)
CC(OC(=O)c1ccc(Cl)cc1O)C(=O)NCCC1=CCCCC1 (stereo not given) | 5.93% (inactive)
CSc1ncccc1C(=O)Nc1cccc(S(=O)(=O)N2CCOCC2)c1 | 9.4% (inactive)
CN1c2ccc(C=O)c3c(C=O)ccc(c23)N(C)C1(C)C | 38.9% (active)
CSc1ccccc1OCc1cc(C(=O)N(C)CCc2c(C)n[nH]c2C)no1 | 43.7% (active)
COc1ccccc1C(=O)COC(=O)COc1ccc(C#N)cc1 | 5.7% (inactive)
C=CC(COCc1ccccc1)N(CC(=O)OC)S(=O)(=O)c1cc(Br)ccc1OC (stereo not given) | 20.4% (inactive)
Cc1ccc2c(c1)NC(=O)[C@@]1(C)[C@@H](c3ccccc3)[C@H]3COc4ccc(Cl)cc4[C@@H]3N1C2=O | 27.8% (inactive)
O=C(COC(=O)CSc1ccccc1)Nc1ccc(F)cc1F | 13.6% (inactive)

Structure (SMILES) | inhibition
CCn1c(=N)c(C(=O)NCCCOC)cc2c(=O)n3cccc(C)c3nc21 | 141% (active)
S=C(NC1CCCCC1)NN1CCOCC1 | 18.3% (inactive)
CC(=O)N1c2ccc(S(=O)(=O)N3CCCC(C(=O)Nc4cccc(Cl)c4)C3)cc2CC1C (stereo not given) | 2.16% (inactive)
O=C(O)c1cccc(NC(=S)N/N=C/c2c[nH]c3ccccc23)c1 | 18.9% (inactive)
COc1cc(C=NNC(=O)c2cccnc2)ccc1OC(=O)c1ccccc1F | 8.6% (inactive)
COc1ccc(CCOC2OC(CO)C(OC(=O)/C=C/c3ccc(O)c(OC)c3)C(O[C@H]3O[C@@H](C)[C@H](O)[C@@H](O)[C@H]3O)C2O)cc1O (stereo not given in full) | 3.08% (inactive)
COc1cc(C(=O)OCc2cc(=O)n3ccsc3n2)ccc1OC(C)C | 8.65% (inactive)
C=CC[C@@H](CC(=O)N[C@@H](CO)Cc1ccccc1)C(=O)NCCOC(=O)[C@@H](CC=C)CC(=O)OC(C)(C)C | 14.3% (inactive)
COC(=O)CNC(=O)c1ccc2c(c1)S(=O)(=O)c1ccccc1C2=O | 172% (active)
COc1cc(OC)cc(-c2c(C#Cc3ccsc3)c3cc(-c4ccc(SC)cc4)ccc3n2C)c1 | 7.83% (inactive)
CCOC(=O)C(C)Oc1cccc2c(=O)n(CC(=O)NCCc3ccc(OC)c(OC)c3)ccc12 (stereo not given) | 37% (active)
O=C(O)c1ccc(NS(=O)(=O)c2ccc3c(c2)C(=O)c2cc(S(=O)(=O)Nc4ccc(C(=O)O)cc4)ccc2-3)cc1 | 18.6% (inactive)
CN[C@H](C(=O)NC[C@H]1O[C@@H](n2cnc3c(N)ncnc32)[C@H](O)[C@@H]1O)[C@@H](C)OCc1ccccc1 | 5.21% (inactive)
COc1ccc(-n2c(C)cc(C(=O)CSc3nnc(-c4cccs4)o3)c2C)cc1 | 39.4% (active)
CC(=O)Nc1ccc(NC(=O)CSCc2cnn(-c3ccccc3)c2-n2cccc2)cc1 | 39.8% (active)
COc1cc(OC)cc(-c2cc3ccc(F)cc3cn2)c1 | 18.6% (inactive)
COc1cc(OC)c2c(-c3cccc(-c4cccc(N)c4)c3)cc(=O)oc2c1 | 7.11% (inactive)
Oc1ccc2ccccc2c1N=Nc1nccs1 | 99.3% (active)
O=C(Nc1cccc(S(=O)(=O)N2CCCCC2)c1)c1cncc(Br)c1 | -0.59% (inactive)
